The full list was thinned out, with hits kept by preference.
RmlC RmlD mix – RmlC/RmlD inhibition, mixture screen; RmlC/RmlD coupled enzyme inhibition, 384-well mixture HTS; inhibition, % at 5.5 µM; actives 0.39% (n = 110,000); AID 1532; in the data active means inhibition above about 30%, passing the limit was not always enough; inconclusive means no clear call, values can overlap the other calls
RT RNaseH block – blocks HIV-1 RNase H cleavage of RNA/DNA duplex | P04585 | RT-RNase H RNA/DNA duplex cleavage, fluorescence | inhibition, % at 10 µM | actives 1.9% (n = 65,000); in the data active means inhibition above about 50%
RmlCD artifact – RmlC/RmlD fluorescence artifact, counter-screen. shares compounds with RmlC RmlD mix. RmlC/RmlD assay fluorescence artifact counter-screen. calls only. actives 96% (n = 360). AID 1696; call rule not given here;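 further: compound alone with no enzyme and no substrates present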
Numbers without * were called inactive; i = inactive; ? = inconclusive; . = no result given; + = active, no number.

SMILES | RmlC RmlD mix | RT RNaseH block | RmlCD artifact
Cc1ccccc1N1C(=O)C(Cl)=C(N2CCN(c3ccccc3)CC2)C1=O | 14 | 13 | .
Cc1cc(NCCN2CCOCC2)n2c(nc3ccccc32)c1C#N | 20 | 5 | .
C=CCn1c(=N)c(C#N)cc2c(=O)n3ccccc3nc21 | 16 | . | .
CNC(=O)c1[nH]cnc1C(=O)N[C@@H](C)C(=O)OC(C)(C)C | -2 | . | .
CCN1C(=O)[C@@H]2[C@H](C1=O)[C@@H]1C[C@H]3C(=O)N(CC)C(=O)[C@H]3[C@@H]3C1=C(C(=O)N1C(=O)OC(=NCC4CC4)[C@]31C)[C@@H]2C | -14 | . | .
Cc1ccc(C)n1-c1sc2c(c1C#N)CCCC2 | 27 | . | .
CCN(CC)Cc1c(O)c(Cl)cc2c(C)c(C)c(=O)oc12 | 68* | . | +
Cn1c(SCC(=O)NCc2ccco2)nc2ccccc2c1=O | 5 | -25 | .
CCOC(=O)CC(=O)CSc1nc2c(cc1C#N)CCCCCC2 | 64* | -6 | +
Cc1coc2c(C)c3oc(=O)c4c(c3cc12)CCCC4 | -61 | -7 | .
CC(C)N1C(=O)C2C(c3ccccc3O)NC(C)(C(=O)O)C2C1=O (centres undefined) | -9 | -10 | .
COc1ccc(-c2cc(C(F)(F)F)n3nc(N)nc3n2)cc1 | 75* | . | +
CCCc1cc(N2CCN(C(=O)c3ccco3)CC2)n2c(nc3ccccc32)c1C#N | 39* | . | +
O=C(NC1CCCCC1)C1CC=CCC1C(=O)OCC(Cl)=C(Cl)Cl (centres undefined) | -15 | . | .
O=C(C1=C[C@@H](c2coc3ccccc3c2=O)C[C@@H](OCCCCO)O1)N1CCN(Cc2ccc3c(c2)OCO3)CC1 | 10 | . | .
CCN1CCN(C(c2cccc(OC)c2)c2sc3nc(C)nn3c2O)CC1 (centres undefined) | . | -28 | .
COc1ccc(CNC(=O)C(CCSC)NC(=O)c2ccco2)cc1 (centres undefined) | 5 | . | .
CCc1cc2c(=O)c(Oc3ccccc3F)c(C)oc2c(CN(C)C)c1O | 72* | 3 | +
O=c1c(-c2ccnn2-c2cccc(Cl)c2)cnc2n1CCS2 | -11 | . | .
N=c1c(C(=O)NCc2ccc(F)cc2)cc2c(=O)n3ccccc3nc2n1Cc1cccnc1 | 53* | . | +
COc1ccc(OCC(=O)NNc2c3ccccc3nc3ccccc23)cc1 | -5 | . | .
Cc1ccc(C2CC(C(F)(F)F)n3nc(C(=O)NCC4CCCO4)cc3N2)cc1 (centres undefined) | -9 | 7 | .
Cc1cc(NC(=O)CSc2ccccc2)no1 | -11 | -9 | .
Cc1nc2sc3c(c2c(=O)[nH]1)CCC3 | 13 | -8 | .
CCc1ccc(N/C(SC)=C(/C#N)C(N)=O)cc1 | -3 | -18 | .
SMILES | RmlC RmlD mix | RT RNaseH block | RmlCD artifact
CCCSC1=C(C#N)C(c2cc(OC)ccc2OC)CC(=O)N1 (centres undefined) | 12 | -45 | .
COc1ccccc1N1CCN(CC(O)c2ccc3cc[nH]c3c2)CC1 (centres undefined) | -11 | 5 | .
CCOc1cc2[nH]c(=O)n(CCC(=O)NCCc3ccc(OC)c(OC)c3)c(=O)c2cc1OCC | -5 | 0 | .
CCn1c(=O)cc(SCC(=O)NCCN2CCN(Cc3ccccc3)CC2)c2ccccc21 | 4 | 0 | .
C=CCn1c(=O)c(C#N)cc2c(=O)n3ccccc3nc21 | 58* | -13 | +
COCCCn1cnc2oc3nc4ccccc4nc3c2c1=O | 50* | -18 | +
O=C(/C=C/c1ccccc1)NCCSc1ccc(Cl)cc1 | -6 | . | .
Cc1c(Cc2ccccc2)c(=O)oc2cc(OC(=O)c3ccccc3)ccc12 | -13 | . | .
CCOC(=O)c1c(C)oc2c1c1c(c3ccccc32)OCN(Cc2ccccn2)C1 | -11 | . | .
CCn1c(-c2ccc(F)cc2)n[nH]c1=S | 19 | -2 | .
C=CCn1c(=N)c(C(=O)NCCCOC)cc2c(=O)n3ccccc3nc21 | 66* | -10 | +
CC(=O)c1c(N2CCN(C)CC2)[nH]c(-c2ccccc2)nc1=S | -7 | . | .
CCOC(=O)CSC1=C(C#N)C(c2ccccc2F)C(C(C)=O)=C(C)N1 (centres undefined) | 7 | 1 | .
CCC/C=C(\CCC)C(NC(=O)CCc1ccccc1)c1ccc(C(F)(F)F)cc1 (centres undefined) | 13 | . | .
Cc1cc(=O)oc2c(CN3CCC(C)CC3)c(O)c(Cl)cc12 | 149* | 5 | +
CC(C)OCCCn1c(=NC(=O)c2ccncc2)c(C#N)cc2c(=O)n3ccccc3nc21 | 115* | -2 | +
COCCCn1c(=N)c(C(=O)NC2CCCCC2)cc2c(=O)n3ccccc3nc21 | 49* | . | +
CCn1c(CNC(=O)Cc2ccc(OC)cc2)nnc1SCC(=O)Nc1nccs1 | -5 | 3 | .
O=C(COc1ccc(Cl)cc1)Nc1ccccc1C(=O)NCc1ccco1 | -8 | 10 | .
CCO[C@@H]1OC(C(=O)NCc2nc3ccccc3[nH]2)=C[C@H](c2coc3ccccc3c2=O)[C@H]1CCCO | -48 | . | .
COc1ccc(C)cc1NC(=O)c1cnc2scc(C)n2c1=O | 47* | -9 | +
CCn1c2ccccc2c2nnc(SCN3C(=O)c4ccccc4C3=O)nc21 | . | -5 | .
COc1ccc(NC(=O)N2CCCC(c3nc(-c4ccc(C(C)C)cc4)no3)C2)cc1 (centres undefined) | 7 | -2 | .
Cc1cccn2c(=O)c3cc(C(=O)NC(C)c4ccccc4)c(=N)n(CCCn4ccnc4)c3nc12 (centres undefined) | . | 6 | .
CC1(C)CC(=O)C=C(NCC2CCCO2)C1 (centres undefined) | -7 | 0 | .
SMILES | RmlC RmlD mix | RT RNaseH block | RmlCD artifact
COc1ccc(-c2cc(=Nc3ccc(C)cc3)c3ccccc3o2)cc1 | 14 | . | .
COCCNC(=O)c1c(N)n(Cc2ccco2)c2nc3ccccc3nc12 | 19 | . | .
CC1(C)NC(C)(C)C(O)(C(N)=O)C1=O (centres undefined) | 9 | 3 | .
Cc1c(Cc2ccccc2)c(=O)oc2c(CN(C)C)c(O)c(Cl)cc12 | 145* | -9 | +
Cc1c(CCC(=O)O)c(=O)oc2cc(O)ccc12 | 128* | -6 | +
CCCn1nnc(NC(=O)c2cc(Br)cc(Br)c2OC)n1 | -7 | -4 | .
Cc1cccn2c(=O)c3cc(C(=O)NCc4cccnc4)c(=N)n(C(C)C)c3nc12 | 33* | -36 | +
Cc1cc(=O)[nH]c(/N=C(/NC(=O)c2ccccc2)Nc2ccc3c(c2)OCCO3)n1 | . | 48 | .
Cc1cc(=O)n2ccccc2c1C#N | 104* | . | +
O=C(O)C1=C[C@H](c2ccc(Br)cc2)C[C@H](OCc2ccc(CO)cc2)O1 | -7 | . | .
COc1cccc(-n2nnnc2SCC(=O)c2cc(OC)ccc2OC)c1 | 38* | 32 | +
Cc1ccc(N2C(N)=C(C#N)C(c3cccnc3)C3=C2CCCC3=O)cc1 (centres undefined) | . | 24 | .
CCSc1nc2sc3c(c2c2nnc(SCC(=O)NCc4ccco4)n12)CCCC3 | . | -1 | .
O=c1[nH]cnc2cc(-c3ccccc3)sc12 | 1 | -4 | .
Cc1cc(=O)oc2cc(O)ccc12 | 84* | . | +
COc1ccc(-c2cc(=NCCC(=O)O)c3cc(C)ccc3o2)cc1 | . | . | +
O=C(Nc1c(-c2ccccc2)nc2sccn12)c1ccccc1 | -49 | 3 | .
N=c1c(C(=O)NC2CCCC2)cc2c(=O)n3ccccc3nc2n1C1CCCC1 | 85* | -11 | +
N#Cc1nc(-c2cccs2)oc1NCCCN1CCOCC1 | 67* | -8 | +
COc1ccc(-c2cc(C(F)(F)F)c(C#N)c(SCC(=O)Nc3nc(C)co3)n2)cc1 | + | . | +
COCCCn1cnc2c(c1=O)c1nc3ccccc3nc1n2-c1ccccc1 | 12 | -3 | .
Cc1ccc(Nc2c(-c3ccc(C)o3)nc3cnccn23)cc1 | 12 | . | .
CCCCCn1c(N2CCN(c3cccc(Cl)c3)CC2)nc2c1c(=O)[nH]c(=O)n2C | 7 | -10 | .

Screens: PubChem BioAssay, several laboratories
